Source: PubChem BioAssay
This is a sample that favours compounds with a hit; in the whole collection about 2.1% have one here.
HIF-2a inh: blocks HIF-2a reporter activity | 786-0 RCC cells HIF-2a reporter, luciferase luminescence, overnight | inhibition, % at 18.8 µM | 0.72% of 360,000 active;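 active = inhibition of the luminescence signal of 40% or more relative to plate controls, in a single-dose primary screen at 18.75 µM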
EWS-Fli inh: EWS/Fli transcriptional activity inhibition. A673 NR0B1-luciferase reporter, viability-normalised. inhibition, % at 12.6 µM. 0.67% of 350,000 active;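 active = mean inhibition of at least 50% after viability correction, with every replicate also passing that limit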;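 also: firefly luciferase signal divided by Alamar Blue viability fluorescence both relative to DMSO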
KKLEB cytotox: reduces viability of KKLEB cystic fibrosis airway cells; activity change (cytotoxicity), % at 5 µM; KKLEB CF airway cells viability, ATPlite luminescence, overnight; active compounds read low; cells stimulated with P. aeruginosa culture filtrate; 0.36% of 360,000 active;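 active = corrected activity change at or below -50% at 5 µM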
CF NFkB block: cystic fibrosis NF-kB activation inhibition; KKLEB NF-kB-GFP reporter, PAF-induced, GFP fluorescence overnight; inhibition, % at 5 µM; 0.86% of 360,000 active; AID 588850;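 active = at least 50% inhibition at 5 µM, scaled per plate between neutral and stimulator controls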;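 also: PAF is a Pseudomonas aeruginosa culture filtrate used as stimulus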
PAX8 reporter: PAX8 transcriptional activity inhibition; AID 652154; 1.2% of 360,000 active; RMG-I TPO-luciferase reporter, SteadyGlo, 24 h; inhibition, % at 12.6 µM;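 active = mean replicate inhibition at least 60% with every replicate also reaching 60%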;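 also: luciferase light reporting Pax8 driven TPO promoter activity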
A number is an active result; – = inactive; · = not tested or not shown; ! = not confirmed by another sample.

SMILES	HIF-2a inh	EWS-Fli inh	KKLEB cytotox	CF NFkB block	PAX8 reporter
O=C1c2ccccc2C(=O)N1CSc1nnc(Nc2ccccc2F)s1	–	–	–	–	78
COc1ccc(-c2ccc(N3C(c4cc(OC)cc(OC)c4)=Cc4ccc(OC)cc4C3CC(C)=O)cc2)cc1 (stereo unspecified)	–	–	·	·	63
C[C@@H]1CCCCO[C@H](CN(C)Cc2ccc(C(F)(F)F)cc2)[C@H](C)CN([C@H](C)CO)C(=O)c2cc(NS(=O)(=O)c3ccccc3)ccc2O1	·	–	·	·	89
C[C@]12CCC(=O)C=C1CC[C@@H]1[C@@H]2[C@@H](O)C[C@@]2(C)[C@H]1CC[C@]2(O)C(=O)COC(=O)CCC(=O)O	–	–	–	75	–
C[n+]1cc2c3c(ccc2c2ccc4cc5c(cc4c21)OCO5)OCO3	·	59	·	·	109
CN1CCN(Cc2c(C(=O)N/N=C/c3cccc(Br)c3)nnn2-c2nonc2N)CC1	–	51.8	–	–	–
CCn1nnc2cc(C(=O)NCCc3ccccc3F)ccc21	–	56.2	–	–	–
CC(=O)Oc1ccc(N2C(=O)C3C4C=CC(CO)(O4)C3C2=O)cc1 (stereo unspecified)	–	·	–	–	·
Cc1cc(C)n2c(=O)c3ccc(Cl)cc3nc2c1C#N	–	–	–	–	–
NC1=C(Cl)C(=O)c2ccc(S(N)(=O)=O)cc2C1=O	96.7	65.1	-94.9	88.8	120.9
O=C(N/N=C/c1ccc([N+](=O)[O-])o1)c1cc(-c2cccc(Br)c2)nc2ccccc12	–	·	–	–	–
COc1ccc(S(=O)(=O)Nc2ccc3c(c2)C(=O)N([C@H](C)CO)C[C@@H](C)[C@H](CN(C)Cc2ccc(Cl)c(Cl)c2)OCCCC[C@H](C)O3)cc1	·	–	·	·	68
CC(C)C#Cc1ccc2c(c1)O[C@@H](CN(C)C(=O)NC(C)C)[C@@H](C)CN([C@@H](C)CO)S2(=O)=O	·	–	·	·	–
COc1ccccc1-c1ccc2n(c1=O)C[C@@H]1[C@@H](CO)[C@H](C(=O)N3CCCCC3)N(C)[C@H]21	·	–	·	·	·
COc1ccc(/C=C/C(=O)c2ccc3c(c2)OCO3)cc1OC	–	–	–	–	–
Cc1cc(C(=O)COC(=O)c2cc(O)c3ccccc3c2O)c(C)n1CC1CCCO1 (stereo unspecified)	–	·	–	–	·
CCOc1cccc2sc(N(CCCN(C)C)C(=O)c3ccc(S(=O)(=O)N4CCc5ccccc5C4)cc3)nc12	–	·	–	–	–
Cc1noc(C)c1NC(=O)Nc1cccc2c1O[C@H](CN(C)Cc1ccc(C(F)(F)F)cc1)[C@H](C)CN([C@@H](C)CO)C2=O	·	–	·	·	81
CCCNC(=O)N1CCC2(CC1)CN(C(=O)CC)[C@@H](CO)c1[nH]c3cc(OC)ccc3c12	·	–	·	·	·
COc1ccc(NC(=O)Nc2ccc3c(c2)CC(=O)N([C@@H](C)CO)C[C@@H](C)[C@@H](CN(C)C(=O)Nc2c(C)noc2C)O3)cc1	·	–	·	·	–
Fc1ccc(C2=NN(c3ccccc3)C(c3ccco3)C2)cc1 (stereo unspecified)	–	–	–	–	–
O=C(NCC[C@H]1CC[C@@H](NC(=O)C2CCCCC2)[C@H](CO)O1)c1ccc(F)cc1	·	–	·	·	–
COc1cc(C(=O)Nc2cccc(NC(=O)c3ccccc3)c2)cc(OC)c1OC	–	–	–	–	–
Cc1ccc2c(CSc3nnc4ccccn34)cc(=O)oc2c1C	–	–	–	–	65.9
C[C@@H]1CCCCO[C@@H](CN(C)Cc2ccc(C(F)(F)F)cc2)[C@H](C)CN([C@@H](C)CO)C(=O)c2cc(NC(=O)Nc3ccc(C(F)(F)F)cc3)ccc2O1	·	–	·	·	–
SMILES	HIF-2a inh	EWS-Fli inh	KKLEB cytotox	CF NFkB block	PAX8 reporter
COc1cc(/C=N/NC(N)=S)ccc1OCc1ccc(C)cc1	–	–	–	–	75.2
Cc1[nH]c2ccc(C(=O)N3CCN(c4ccccc4Cl)CC3)cc2c1C	–	·	–	–	–
CC(=O)Nc1cccc(C(=O)/C=C/c2ccc(/C=C/C(=O)c3cccc(NC(C)=O)c3)cc2)c1	·	55	·	·	–
CC(=O)N(CCN(C(C)=O)c1ccccc1)c1ccccc1	–	·	–	–	–
COc1ccc(C(=O)NC(=O)Nc2cc(C)ccn2)cc1	–	73	-55	–	·
Cc1ccc(Sc2c(CO)c(-c3ccccc3)nn2C)cc1	–	–	–	–	66.0
COc1ccc(C#Cc2ccc3c(c2)[C@H]2[C@H](CCN2C(=O)CC2CC2)[C@H](CO)N3)cc1	·	–	·	·	–
C[C@H]1CCCCO[C@@H](CN(C)C)[C@@H](C)CN([C@@H](C)CO)C(=O)c2cc(NS(=O)(=O)c3ccc(Cl)cc3)ccc2O1	·	–	·	·	–
C[C@H]1CN([C@@H](C)CO)C(=O)c2cc(-c3ccncc3)cnc2O[C@H]1CN(C)C(=O)C1CCC1	·	–	·	·	·
Cc1ccccc1OCCOC(=O)c1c(-c2ccccc2)noc1C	–	58	–	–	–
Cc1ccc(S(=O)(=O)Nc2ccc3c(c2)C(=O)N([C@@H](C)CO)C[C@@H](C)[C@@H](CN(C)Cc2ccc4c(c2)OCO4)OCCCC[C@H](C)O3)cc1	·	–	·	·	72.0
COc1cc(NC(=O)c2nccnc2N)cc(C(=O)Nc2cccc(C(F)(F)F)c2)c1	–	–	–	–	76.3
Cc1ccc(S(=O)(=O)N(C)C[C@@H]2OCCCC[C@H](C)Oc3ccc(NS(=O)(=O)c4ccc(Cl)cc4)cc3C(=O)N([C@H](C)CO)C[C@H]2C)cc1	·	–	·	·	81
CS(=O)(=O)c1nc([N+](=O)[O-])nn1CCCc1ccccc1	–	·	–	90	·
Oc1cc2c(cc1O)C(c1ccccc1)CNCC2 (stereo unspecified)	–	–	-58.5	–	–
COc1ccc(-n2c(O)c(C=Nc3ccccc3)c3ccccc3c2=O)cc1	–	–	-52	–	–
CCOc1cc(/C=C2\CN(C)C/C(=C\c3ccc(O)c(OCC)c3)C2=O)ccc1O	92	53	–	63	–
O=C(Nc1ccc2c(c1)[C@H]1C[C@H](CC(=O)N3CCc4ccccc4C3)O[C@@H](CO)[C@H]1O2)C1CCC1	·	–	·	·	–
Cc1ccc(/C=N/NC(=O)c2ccccn2)o1	–	–	–	–	120.2
COc1cccc(-c2ccc3c(c2)[C@@H]2[C@@H](CCN2C(=O)c2ccccc2F)[C@H](CO)N3C)c1	·	–	·	·	71.6
COC(=O)C[C@@H]1C=C[C@H](NC(=O)Nc2ccc(C(F)(F)F)cc2)[C@H](CO)O1	·	–	·	·	–
COc1ccc(NC(=O)Nc2ccc(OCc3ccccc3)cc2)cn1	–	–	–	–	–
CO[C@H]1CN(C)C(=O)c2ccc(NC(=O)Nc3ccccc3)cc2OC[C@@H](C)NC[C@H]1C	·	–	·	·	·
O=[N+]([O-])c1cccc(-c2nnc(-c3ccc4c(c3)OCO4)o2)c1	–	–	–	–	143.8
C[C@@H]1CCCCO[C@@H](CN(C)C(=O)Nc2ccc(F)cc2)[C@@H](C)CN([C@@H](C)CO)C(=O)c2cc(NC(=O)CCCN(C)C)ccc2O1	·	–	·	·	·
CN(C)CC#Cc1ccc([C@H]2[C@@H](CO)N3CCCCN(C(=O)C4CC4)C[C@H]23)cc1	·	–	·	·	–
O=C(O)CCCc1ccc2c(c1)CCc1ccccc1-2	68	63	–	–	–
O=C1C=CC(=O)N1CCCCCCN1C(=O)C=CC1=O	·	·	·	·	109
COc1ccc(C2c3ccc(O)cc3Oc3ncn(CCN4CCOCC4)c(=N)c32)cc1OC (stereo unspecified)	–	–	–	–	–
